From PubChem BioAssay AID779 (Sanford-Burnham Center for Chemical Genomics, 2007)
A number with no mark means an inactive call. How the calls were made is not given here.

Assay: placental alkaline phosphatase inhibitors, dose response, counter-screen, biochemical, colorimetric (AID 779)
Details: PLAP counter-screen, colorimetric OD read-out

## CCCCOP(=O)(OCCCC)/C(C#N)=C(/C)O
  IC50: > 50 µM

## Cc1cc(C=C2C(=O)N(C)C(=S)N(C)C2=O)c(C)n1C1CCCCC1
  IC50: > 50 µM

## CN1/C(=C\C=C\C2=[N+](C)c3ccc4ccccc4c3C2(C)C)C(C)(C)c2ccccc21
  IC50: > 50 µM

## COc1ccc(C(=O)CN2CCOCC2)cc1F
  IC50: > 50 µM

## CC(=O)OC1(c2ccc(C)cc2)CN2CCC1c1ccccc12 (stereo not given)
  IC50: > 50 µM
